Results on seven molecules are retold here after PubChem BioAssay (Tox21).

Assay [1] in a line: Nuclear factor erythroid 2-related factor 2/antioxidant responsive element (Nrf2/ARE) small molecule agonists: luciferase reporter gene qHTS assay in human keratinocytes (AID 1919969). Further: nearly all actives have a fitted effect of over 35% in size. Further: potency means the concentration at half of the fitted maximal effect. On the technique in general: A reporter such as luciferase makes a cellular process visible.
For assay [2], the target named is Gonadotropin-releasing hormone receptor (Homo sapiens) (UniProt P30968). The assay is described as follows: Human gonadotropin-releasing hormone receptor (GnRHR) small molecule agonists, calcium flux assay in GnRHR-HEK293 cells (AID 1920063). Further: nearly all actives have a fitted effect of over 35% in size. Further: potency means the concentration at half of the fitted maximal effect. The essentials:
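Agonist activity was measured as intracellular calcium flux in HEK293 cells engineered to stably express human GnRHR. After dye loading for 1 hour at 37 C, compounds in DMSO were added and fluorescence was followed for 3 minutes.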
A general note: Calcium assays in cells follow changes in intracellular calcium, usually with a dye or a luminescent sensor.

The nature of assay [3]: G protein-coupled receptor (GPCR) small molecule agonists, calcium flux assay: HEK293 wild type cell line counter screen (AID 1920065). Put shortly:
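Seed cells, incubate 18 h (37 C, 5% CO2); add calcium dye, 1 h at 37 C; pin-transfer compounds, ATP control or DMSO; read fluorescence 480/540 nm each second for 3 min.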

Assay [4] in a line: p53 small molecule agonists, cell-based qHTS assay with human liver microsomes (AID 1963577).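 Further: p53 response element beta-lactamase reporter cells with liver microsomes plus NADPH.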 The essentials:
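p53RE-bla cells; 5 h settle, 37 C/5% CO2; cpd + HLM 0.5 mg/mL + NADPH 0.5 mg/mL (final); 16 h 37 C; LiveBLAzer 2 h RT dark; fluorescence readout.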
A general note: Quantitative high-throughput screening tests each substance at several concentrations.

The nature of assay [5]: p53 small molecule agonists, cell-based qHTS assay with rat liver microsomes (AID 1963578). Put shortly: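 Rat liver microsome activation: microsomes 0.5 mg/mL, NADPH 0.5 mg/mL final; p53RE-bla cells, 16 h 37 C; LiveBLAzer readout, 2 h RT dark.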
Assay [6] is described as follows: p53 small molecule agonists, cell-based qHTS assay: qHTS cell viability counter screen (AID 1963581). Further: nearly all actives have a fitted effect of over 45% in size. Further: potency means the concentration at half of the fitted maximal effect. Put shortly:
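Viability was counter-screened in parallel with the p53 agonist reporter by measuring intracellular ATP luminescence in the same HCT-116 p53RE-bla wells after 16 h compound treatment at 37 C.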

Assay [7] can be described thus: p53 small molecule agonists, cell-based qHTS assay (AID 1963582; active means well fitted activation curve with a large enough effect in the signal ratio in the repeat runs, not every such curve was filed as active; the % refers to the signal ratio). Put shortly: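 Cells carrying a p53-responsive bla reporter are treated with test compounds for 16 h at 37 C; beta-lactamase activity is then detected with LiveBLAzer B/G FRET substrate after 2 h at room temperature.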
For assay [8], the target named is 5-hydroxytryptamine receptor 2A (Homo sapiens) (UniProt P28223). Nature of the assay: 5-hydroxytryptamine receptor 2A (HTR2A) small molecule agonists, cell-based qHTS assay (AID 1963587). Further: nearly all actives have a fitted effect of over 30% in size. Further: potency means the concentration at half of the fitted maximal effect. Put shortly:
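CHO cells stably expressing human HTR2A, plated 18 h, loaded with calcium dye 1 h at 37 C. Agonist mode: compounds added and intracellular calcium fluorescence recorded kinetically for 2 min at 1 sec intervals.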

In assay [9] the target is Muscarinic acetylcholine receptor M1 (Homo sapiens) (UniProt P11229). Nature of the assay: Cholinergic receptor muscarinic 1 (CHRM1) small molecule antagonists, cell-based qHTS assay (AID 1963588). Further: nearly all actives have a fitted effect of over 40% in size. The essentials:
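Compounds were tested at 15 concentrations in three independent runs. Dye-loaded CHRM1-CHO cells were exposed 5 min at room temperature before stimulation by acetylcholine added at 50nM. Intracellular calcium was read kinetically on FDSS for 3 min.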

The target is the same in assay [10]. The assay is described as follows: Cholinergic receptor muscarinic 1 (CHRM1) small molecule agonists, cell-based qHTS assay (AID 1963589). Further: nearly all actives have a fitted effect of over 35% in size. Further: potency means the concentration at half of the fitted maximal effect. Put shortly: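 Cells were plated and incubated 18 h at 37 C/5% CO2, loaded with calcium dye for 1 h at 37 C, then treated with compounds in DMSO. Fluorescence was recorded kinetically at 1 sec intervals.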
Assay [11] in a line: cAMP Responsive Elements (CRE) small molecule agonists, cell-based qHTS assay (AID 1963590). Put shortly: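 Cells carrying a CRE-driven beta-lactamase reporter (HEK 293T) are seeded, incubated overnight (18 h), and treated with test compounds for 3 h at 37 C; reporter activity is then detected with a FRET substrate after 2 h at room temperature.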
A short description of assay [12]: cAMP Responsive Elements (CRE) small molecule antagonists, cell-based qHTS assay (AID 1963591; active means well fitted inhibition curve with a large enough effect in the signal ratio in the repeat runs, not every such curve was filed as active; the % refers to the signal ratio). The essentials: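 Cells (CRE-bla HEK 293T, DMEM with 10% dialyzed FBS and 25 mM HEPES) are seeded and incubated 18 h. Compounds are added with NKH477 agonist at 0.25 uM final for 3 h, then FRET substrate for 2 h.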
The target of assay [13] is Beta-2 adrenergic receptor (Homo sapiens) (UniProt P07550). The assay is described as follows: Adrenergic beta2 receptor (ADRB2) small molecule antagonists, cell-based qHTS assay (AID 1963592). Further: series mostly up to about 92 µM; nearly all actives have a fitted effect of over 50% in size. The essentials: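 Assay format: CHO-ADRB2 cells, 18-20hr seeding at 37C/5% CO2, then compound plus 1nM isoproterenol agonist mix for 0.5hr RT. Homogeneous time-resolved fluorescence cAMP detection after 1hr, expressed as 665/615 nm ratio.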

Assay [14] has as its target D(2) dopamine receptor (Homo sapiens) (UniProt P14416). The assay is described as follows: Dopamine D2 receptor (DRD2) small molecule agonists, cell-based qHTS assay (AID 1963594). Further: nearly all actives have a fitted effect of over 35% in size. The essentials:
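HEK293 cells stably expressing human DRD2, pre-treated with PDE inhibitor Ro20-1724 (0.1 mM final) and compound 10 min at room temperature, then stimulated with NKH477 (200nM […]) for 30 min. cAMP read by HTRF (665/620 nm).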

Assay [15] shares this target. The assay is described as follows: Dopamine D2 receptor (DRD2) small molecule antagonists, cell-based qHTS assay (AID 1963595; active means well fitted inhibition curve with a large enough effect in the signal ratio in the repeat runs, with a control signal flat; the % refers to the signal ratio). Put shortly: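 HTRF cAMP read-out at 665 and 620 nm emission (340 nm excitation). Antagonist mode: compounds were tested against 12 nM quinpirole in DRD2-HEK293 cells, with 200 nM NKH477 raising cAMP and 0.1 mM Ro20-1724 blocking its breakdown.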

In assay [16] the target is KiSS-1 receptor (Homo sapiens) (UniProt Q969F8). Nature of the assay: Human kisspeptin (KISS1R) small molecule agonists, calcium flux assay in KISS1R-HEK293 cells (AID 1920064; active means well fitted activation curve with a large enough effect in the repeat runs). The essentials: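 Agonist activity is monitored as intracellular calcium rise in engineered HEK293 cells carrying human KISS1R. Cells are dye-loaded for 1 h at 37 C before compound addition, and fluorescence is recorded for 3 min.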

Assay [17] in a line: p53 small molecule agonists, cell-based qHTS assay with human liver microsomes: qHTS cell viability counter screen (AID 1963579). Further: nearly all actives have a fitted effect of over 45% in size. Further: potency means the concentration at half of the fitted maximal effect. Put shortly:
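Luminescent CellTiter-Glo read-out, 30 min at room temperature, gauged cytotoxicity in p53RE-bla cells exposed 16 h at 37 C to DMSO-dissolved compounds with metabolic activation by human liver microsomes and NADPH, each 0.5 mg/mL final.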

Assay [18] in a line: p53 small molecule agonists, cell-based qHTS assay with rat liver microsomes: qHTS cell viability counter screen (AID 1963580). Further: nearly all actives have a fitted effect of over 45% in size. Further: potency means the concentration at half of the fitted maximal effect. The essentials: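 After the beta-lactamase ratio was read, CellTiter-Glo was added to the same wells and luminescence measured at 30 min; cells had been treated 16 h at 37 C with compounds, rat liver microsomes and NADPH (0.5 mg/mL final each).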
Assay [19] has as its target Beta-2 adrenergic receptor (Homo sapiens) (UniProt P07550). The assay is described as follows: Adrenergic beta2 receptor (ADRB2) small molecule agonists, cell-based qHTS assay (AID 1963593).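 Further: CHO cells stably overexpressing human ADRB2.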 Put shortly: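 CHO cells stably over-expressing ADRB2 were plated overnight at 37C, then dosed with compounds plus a stimulation mix containing 100uM IBMX and 25uM Ro-20-1724 for 0.5hr at room temperature. cAMP was measured by HTRF competition, 1hr.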

In assay [20] the target is 5-hydroxytryptamine receptor 2A (Homo sapiens) (UniProt P28223). Nature of the assay: 5-hydroxytryptamine receptor 2A (HTR2A) small molecule antagonists, cell-based qHTS assay (AID 1963586). Further: nearly all actives have a fitted effect of over 45% in size. Further: potency means the concentration at half of the fitted maximal effect. The essentials:
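CHO cells stably expressing human HTR2A were plated for 18 h at 37 C, then loaded with calcium dye for 1 h. Compounds were preincubated 5 min at room temperature before DOI (4 nM solution) was added. Kinetic fluorescence was read for 3 min.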

Unmarked numbers belong to inactive results. Inconclusive results are not listed. The source made the active and inactive calls. Unless noted, the call rests on the fitted dose curve.
On the % scale 0 is the no-effect control and ±100 the full control effect.

Sequence of 5-hydroxytryptamine receptor 2A (Homo sapiens) (P28223 whole entry, looked up): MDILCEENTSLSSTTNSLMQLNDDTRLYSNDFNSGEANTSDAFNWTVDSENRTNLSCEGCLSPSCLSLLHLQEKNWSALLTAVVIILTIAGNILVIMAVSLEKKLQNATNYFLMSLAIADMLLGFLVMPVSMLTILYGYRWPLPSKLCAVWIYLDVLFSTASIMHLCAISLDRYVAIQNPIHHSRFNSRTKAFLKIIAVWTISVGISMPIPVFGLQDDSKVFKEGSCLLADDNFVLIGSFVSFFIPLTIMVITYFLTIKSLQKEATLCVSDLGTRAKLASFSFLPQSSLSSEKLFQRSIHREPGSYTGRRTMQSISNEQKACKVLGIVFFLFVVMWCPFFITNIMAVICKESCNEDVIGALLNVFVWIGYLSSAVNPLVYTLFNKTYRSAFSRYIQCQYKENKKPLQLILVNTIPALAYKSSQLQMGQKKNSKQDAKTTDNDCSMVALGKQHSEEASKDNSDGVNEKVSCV
Sequence of Muscarinic acetylcholine receptor M1 (Homo sapiens) (P11229 whole entry, looked up): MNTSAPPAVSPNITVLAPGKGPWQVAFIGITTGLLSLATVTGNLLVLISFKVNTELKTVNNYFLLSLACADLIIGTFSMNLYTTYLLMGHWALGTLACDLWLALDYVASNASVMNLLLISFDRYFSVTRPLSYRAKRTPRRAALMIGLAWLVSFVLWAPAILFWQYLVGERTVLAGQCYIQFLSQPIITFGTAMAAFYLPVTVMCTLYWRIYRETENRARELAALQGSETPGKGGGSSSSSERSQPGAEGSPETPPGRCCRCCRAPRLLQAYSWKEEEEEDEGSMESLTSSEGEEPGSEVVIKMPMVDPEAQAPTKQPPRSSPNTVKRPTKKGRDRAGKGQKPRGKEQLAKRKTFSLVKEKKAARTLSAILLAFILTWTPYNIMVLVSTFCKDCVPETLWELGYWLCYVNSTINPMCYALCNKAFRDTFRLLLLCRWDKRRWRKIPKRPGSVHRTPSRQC
Sequence of Beta-2 adrenergic receptor (Homo sapiens) (P07550 whole entry, looked up): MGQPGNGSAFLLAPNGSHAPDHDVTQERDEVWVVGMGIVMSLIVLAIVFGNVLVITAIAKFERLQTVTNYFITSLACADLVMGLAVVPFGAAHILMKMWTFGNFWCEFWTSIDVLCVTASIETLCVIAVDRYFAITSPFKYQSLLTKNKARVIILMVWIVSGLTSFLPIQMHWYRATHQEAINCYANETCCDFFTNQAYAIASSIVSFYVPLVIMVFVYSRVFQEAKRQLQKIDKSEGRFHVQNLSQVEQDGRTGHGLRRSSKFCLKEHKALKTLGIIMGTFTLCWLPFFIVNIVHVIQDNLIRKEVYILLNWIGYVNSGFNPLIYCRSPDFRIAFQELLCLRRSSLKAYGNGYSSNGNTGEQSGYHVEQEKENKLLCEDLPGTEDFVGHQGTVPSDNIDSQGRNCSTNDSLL
Sequence of D(2) dopamine receptor (Homo sapiens) (P14416 whole entry, looked up): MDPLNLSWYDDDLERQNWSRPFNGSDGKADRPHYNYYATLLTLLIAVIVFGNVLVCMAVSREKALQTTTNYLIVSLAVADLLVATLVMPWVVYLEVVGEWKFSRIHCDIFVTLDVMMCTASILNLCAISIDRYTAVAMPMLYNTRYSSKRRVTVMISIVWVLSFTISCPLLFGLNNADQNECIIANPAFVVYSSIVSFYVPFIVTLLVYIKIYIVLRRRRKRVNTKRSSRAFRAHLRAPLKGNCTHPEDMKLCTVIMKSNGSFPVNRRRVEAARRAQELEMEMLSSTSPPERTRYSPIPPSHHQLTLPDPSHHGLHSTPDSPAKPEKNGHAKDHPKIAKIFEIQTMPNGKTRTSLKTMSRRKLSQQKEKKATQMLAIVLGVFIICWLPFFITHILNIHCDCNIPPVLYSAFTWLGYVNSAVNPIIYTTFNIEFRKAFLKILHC
Sequence of Gonadotropin-releasing hormone receptor (Homo sapiens) (P30968 whole entry, looked up): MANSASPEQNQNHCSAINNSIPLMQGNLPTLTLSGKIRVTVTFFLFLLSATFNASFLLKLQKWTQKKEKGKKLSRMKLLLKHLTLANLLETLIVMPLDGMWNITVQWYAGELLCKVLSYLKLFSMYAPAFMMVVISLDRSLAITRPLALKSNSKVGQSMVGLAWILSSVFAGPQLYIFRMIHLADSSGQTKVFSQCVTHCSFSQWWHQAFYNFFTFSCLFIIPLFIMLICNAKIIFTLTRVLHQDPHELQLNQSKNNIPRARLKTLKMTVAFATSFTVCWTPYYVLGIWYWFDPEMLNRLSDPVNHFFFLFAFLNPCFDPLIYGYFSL
Sequence of KiSS-1 receptor (Homo sapiens) (Q969F8 whole entry, looked up): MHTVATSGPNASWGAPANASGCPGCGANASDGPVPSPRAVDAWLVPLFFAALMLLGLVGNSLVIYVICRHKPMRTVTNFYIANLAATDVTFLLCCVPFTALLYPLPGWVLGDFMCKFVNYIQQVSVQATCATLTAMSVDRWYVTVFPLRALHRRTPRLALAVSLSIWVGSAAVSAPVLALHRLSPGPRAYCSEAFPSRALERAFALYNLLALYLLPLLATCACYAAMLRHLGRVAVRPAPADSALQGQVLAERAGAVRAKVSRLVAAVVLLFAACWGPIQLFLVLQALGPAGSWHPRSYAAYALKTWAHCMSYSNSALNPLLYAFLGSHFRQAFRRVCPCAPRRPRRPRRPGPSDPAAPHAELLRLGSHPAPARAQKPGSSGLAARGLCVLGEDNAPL

Consider `C=CC(C)(CCC=C(C)C)OC(=O)/C=C/c1ccccc1` (stereo unspecified), for which the Potency in [1] was 68.6 µM (active). Also, the Potency entry in assay [2], in assay [3], in assay [4], in assay [5], in assay [6] and in assay [7] was “inactive” in each case. The Potency result in assay [8], in [9], in assay [10], in assay [11], in assay [12] and in assay [13] was “inactive” each time. In addition, the Potency entry in assay [14] and in [15] was “inactive” throughout.

With `N[C@@H](C(=O)N[C@@H]1C(=O)N2C(C(=O)O)=C(Cl)CS[C@H]12)c1ccccc1`, the activity, positive = activation in assay [1] was -7.33% [at 8.39 µM]. Besides, the activity change in [2] is -0.646% [at 5.22 µM, hits give high values]. Further, the activation in [16] is -2.2% [at 6.97 µM]; in assay [4] it was 0.17% [at 5.99 µM]; in assay [5], -0.141% [at 5.99 µM]; in [7], 0.331% [at 5.99 µM]; in assay [8] it was -1.95% [at 7.02 µM]; in [10], -0.906% [at 6.97 µM]. For the same molecule, the activation is -0.664% [at 8.39 µM] in [11] and -30.9% [at 8.39 µM] in assay [19]. Further, the values for the activity change, negative = cytotoxicity in assay [17] and in assay [18] were 3.89% [at 5.99 µM] and 0.042% [at 5.99 µM], respectively. Further, the activity, negative = inhibition in assay [9] was 6.01% [at 5.58 µM]. Moreover, the activity change, negative = inhibition is -10.2% [at 8.39 µM] in assay [12] and 6.7% [at 8.38 µM] in [15].

As for `CNCc1ccc(NC(=O)c2c[nH]c3c2C(=O)CCC3)cc1`, the Potency result in assay [1], in assay [2], in [16], in assay [5], in assay [17] and in assay [20] was “inactive” each time. For the same molecule, the Potency entry in [8], in [10], in assay [11], in assay [12], in assay [13] and in assay [15] was “inactive” throughout.

`CCCCN(CCCC)c1ccc(C(=O)c2ccccc2C(=O)O)c(O)c1`: the Potency entry in assay [1], in [2], in [3], in assay [4], in [5] and in assay [9] was “inactive” in each case. Besides, the Potency entry in [13], in [14] and in assay [15] was “inactive” each time. In addition, the Potency in [17] is 16.4 µM (active); in assay [18], 41.2 µM (active); in assay [6] it was 20.6 µM (active); in [8] it was 55.5 µM (active); in assay [10], 49.4 µM (active).

Take `O[C@@H](c1cc(C(F)(F)F)nc2c(C(F)(F)F)cccc12)[C@H]1CCCCN1`: the Potency result in [1], in assay [3], in assay [4], in [5], in [17] and in [18] was “inactive” each time. Besides, the Potency entry in assay [15] was “inactive”. Moreover, the Potency is 16.9 µM (active) in [2], 3.65 µM (active) in assay [20] and 10.7 µM (active) in assay [8].

Consider `CCCCC/C(=C\c1ccccc1)CO`, for which the Potency result in assay [1], in assay [2], in [3], in assay [4], in [5] and in assay [17] was “inactive” throughout. For the same molecule, the Potency result in [18], in [6], in assay [7], in assay [20], in assay [9] and in assay [10] was “inactive” each time. The Potency result in assay [12], in [13], in [14] and in [15] was “inactive” throughout.

`Cc1cccc(Br)c1`: the Potency in assay [1] was 24.5 µM (active); in assay [17], 20.6 µM (active). The Potency result in [2], in [3], in assay [4], in assay [5], in [18] and in assay [20] was “inactive” each time. Further, the Potency entry in assay [8], in assay [10], in [13], in [19], in assay [14] and in assay [15] was “inactive” in each case.
